A selection: hits, their analogues and other compounds. The true share with any hit is near 4.1%.
ssDAF12 agonist: activators of S. stercoralis DAF-12 nuclear receptor; HEK293 ssDAF-12/GRIP1 lit1-tk-luc reporter, luminescence; % of 3 µM dafachronic acid response; activation, % at 6.8 µM; actives 1% (n = 370,000); AID 652126;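 active = activation above the mean over all tested compounds plus 3 SD, cut at about 0.9% in these data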;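 note: 0% = DMSO-only wells and 100% = 3 µM delta7-dafachronic acid wells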
hgDAF-12 ag: hgDAF-12 agonism, primary luciferase screen. HEK293 GAL4-hgDAF12 UAS-luciferase reporter, agonist luminescence; normalized to butyrate control. activation, % at 6.8 µM. actives 1.8% (n = 370,000). AID 687014;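 active = activation above a cutoff set at the mean of all screened compounds plus 3 SD, cut at about 10% in these data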;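 note: 0% = DMSO wells and 100% = sodium butyrate wells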
hcDAF-12 act: activators of H. contortus DAF-12 nuclear receptor. HEK293 hcDAF-12 lit1-tk-luc reporter, luminescence; 0% DMSO, 100% Δ7-dafachronic acid. activation, % at 6.8 µM. actives 1.4% (n = 370,000). AID 652067;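 active = activation above the mean of all tested compounds plus 3 SD, cut at about 5.5% in these data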;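 note: 100% = response to 3 µM Δ7-dafachronic acid high control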
DAX1 inh-1: blocks DAX1 repression of SF-1 activated StAR promoter; HEK293T StAR-luciferase reporter, SF-1/DAX-1 repression relief; inhibition, % at 6.8 µM; actives 1.1% (n = 370,000); AID 652010;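 active = inhibition above the mean over all tested compounds plus 3 SD, cut at about 3.6% in these data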;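 note: 0% = DAX-1 cells with DMSO and 100% = cells lacking DAX-1 with DMSO; higher inhibition means more luminescence from relief of DAX-1 repression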
DAX1 inh-2: inhibitors of human orphan nuclear receptor DAX1 (NR0B1) | AID 504766 | P51843 | actives 0.99% (n = 340,000) | HEK293 Gal4-DAX1 luciferase reporter, luminescence | inhibition, % at 6.75 µM;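 active = inhibition above the mean over all tested compounds plus 3 SD, cut at about 4.2% in these data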;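 note: 0% = DAX1-transfected cells with DMSO and 100% = empty-vector control cells with DMSO; inhibition shows as a rise in luminescence from relieved DAX1 repression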
hgDAF12 conf: confirmation of H. glycines DAF-12 agonists; shares compounds with hgDAF-12 ag; HEK293 GAL4-hgDAF12 luciferase reporter, agonist mode; percent of butyrate response; activation, % at 6.8 µM; actives 80% (n = 3,300);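 active = mean activation over triplicate wells above the hit cutoff derived from the earlier primary screen, cut at about 11% in these data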;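 note: 0% = DMSO low control and 100% = 2 mM sodium butyrate high control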
LXR ag 2: LXR-beta agonism as DAF-12 counter-screen; shares compounds with hgDAF-12 ag; activation, % at 6.8 µM; HEK293 Gal4-LXR luciferase reporter, 24 h; 3,300 tested, under 10 active;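 active = mean activation of the triplicate above a set limit carried over from the primary screen, none filed active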
Target sequence (P55055 whole entry, looked up, the tested form may be a part): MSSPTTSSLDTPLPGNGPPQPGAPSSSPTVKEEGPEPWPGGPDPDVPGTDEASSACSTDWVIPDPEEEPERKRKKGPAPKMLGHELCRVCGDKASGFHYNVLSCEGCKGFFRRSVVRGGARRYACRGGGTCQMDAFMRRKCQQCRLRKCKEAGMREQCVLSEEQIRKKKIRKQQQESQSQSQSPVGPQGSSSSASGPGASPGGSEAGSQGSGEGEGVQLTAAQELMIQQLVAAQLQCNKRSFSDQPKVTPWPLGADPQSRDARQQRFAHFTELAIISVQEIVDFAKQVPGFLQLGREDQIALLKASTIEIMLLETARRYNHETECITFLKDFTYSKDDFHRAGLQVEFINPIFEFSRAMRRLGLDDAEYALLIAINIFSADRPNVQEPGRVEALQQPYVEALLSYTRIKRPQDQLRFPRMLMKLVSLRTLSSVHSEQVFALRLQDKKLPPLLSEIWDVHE
The depositor's hits bear a star; . = no result given.

SMILES	ssDAF12 agonist	hgDAF-12 ag	hcDAF-12 act	DAX1 inh-1	DAX1 inh-2	hgDAF12 conf	LXR ag 2
CC[C@@]1(C(=O)OC)N[C@H](CN(C)C(=O)Nc2ccc(OC)cc2)[C@@H]2C(=O)N(Cc3ccccc3)C(=O)[C@@H]21	0	14*	0	1	0	6	0
COC(=O)CCc1ccc(O)cc1	-1	1	-1	1	2	.	.
CC(C)CNc1cccc2c1S(=O)(=O)N(Cc1cn(Cc3ccc(F)cc3)nn1)Cc1ccccc1O2	-1	-3	-4	-1	.	.	.
Nc1nc(-c2ccc3c(c2)CCCC3)cs1	0	16*	2	2	1	11*	1
CCCCCN1CCCCC(NC(=O)C(C)(C)C)C1=O (stereo not drawn)	-2	-2	-2	-1	.	.	.
O=C(Nc1ccc(F)cc1)OCc1cn(Cc2ccccc2)nn1	0	-2	-1	-1	.	.	.
C/C(=N\NC(=O)c1c(Cl)c(C)nn1C)c1ccc(NC(=O)C2CCC2)cc1	-1	3	-1	-6	-1	.	.
O=c1c2ccccc2nc(-c2ccco2)n1Cc1ccccc1	-1	14*	3	1	2	12*	0
CCCc1c(C(=O)NNc2ccccc2OC)cnn1-c1ccccc1	-1	2	-1	0	0	.	.
N#Cc1ccc(Nc2nc(-c3ccccc3)cs2)cc1	1	18*	4	-1	.	16*	1
CC(=O)Oc1ccc(C(=O)[C@H]2[C@H]3C(=O)N(c4ccc(C)cc4)C(=O)[C@H]3[C@@H]3C=CC=NN32)cc1	0	16*	5.9*	2	0	8	0
c1ccc(CSc2ncn(-c3ccccc3)n2)cc1	0	14*	5	2	5.0*	19*	1
CCOC(=O)C1CCN(C(=O)c2ccc(C)o2)CC1	-1	1	2	0	2	.	.
O/N=C/c1ccc(OCc2ccccc2)c(Cl)c1	1.4*	15*	4	2	5.0*	13*	1
O=C(NCc1cccs1)O[C@H]1CC[C@@]23CCCN2C(=O)CCC[C@H]3C1	-1	-5	1	.	.	.	.
O=C(Nc1ccc2ccccc2c1)C1CC2CCC1C2 (stereo not drawn)	0	15*	3	.	.	12*	1
COc1ccc(C(=O)c2coc3ccc(O)cc23)cc1	1	16*	5	3	2	20*	1
CCc1ccc(C(=O)Nc2cc3c(cc2Cl)OCCCO3)cc1	1	14*	3	3	4	14*	1
CC(C)(C)n1cnc2cc(NCc3cccs3)ccc21	-1	6	0	3	1	.	.
c1ccc2oc(-c3ccc4nc[nH]c4c3)nc2c1	0	19*	4	3.8*	2	18*	1
COC(=O)c1cn(C(=O)c2ccccc2)c2ccccc12	0	0	2	0	1	.	.
C=CCN1C(=O)c2n[nH]c(COC)c2C1c1cccc(C(F)(F)F)c1 (stereo not drawn)	-1	-2	-2	0	.	.	.
CCOC(=O)N[C@@H](Cc1cccnc1)C(=O)N1CCC[C@H]1C(=O)NC1CCCC1	-1	4	1	1	.	.	.
CCCCCCCCN1C(=O)[C@@H](CC(=O)NCCCCc2ccccc2)C[C@@]2(C(=O)OC)C1=C[C@H](C1CCCC1)O[C@@H]2C	0	2	0	0	.	.	.
Cc1occc1C(=O)Nc1ccc(OCc2ccccc2)cc1	0	14*	4	4.4*	0	19*	0
SMILES	ssDAF12 agonist	hgDAF-12 ag	hcDAF-12 act	DAX1 inh-1	DAX1 inh-2	hgDAF12 conf	LXR ag 2
c1ccc(-c2cn3nc(-c4ccccc4)cnc3n2)cc1	-1	17*	2	3	4	8	0
CN(C(=O)COC(=O)c1ccc2c(c1)OCO2)C1CCCCC1	-1	13*	1	1	2	7	0
CCCSc1nsc(NC(=O)CC)n1	-1	17*	4	3	1	11*	1
CCOc1ccc(NC(=O)c2ccco2)cc1	0	15*	2	4	0	13*	1
COc1ccccc1CNC(=O)C[C@H]1CC[C@H]2[C@@H](COc3ccc(NC(=O)Nc4ccccc4)cc3C(=O)N2C)O1	-1	-1	-1	1	.	.	.
Cc1ccc(-c2nnc(CCC(=O)NCC3C4CC5CC(C4)CC3C5)o2)s1 (stereo not drawn)	0	14*	5	2	3	10	0
COc1cc2c(OC(C)=O)c3c(c(-c4ccc5c(c4)OCO5)c2cc1OC)C(=O)OC3	-1	-7	-1	1	1	.	.
CN(C)c1ccc(/C=C/C(=O)c2ccc(O)cc2)cc1	0	19*	4	3.7*	5.5*	14*	1
COc1ccc(-n2c(COc3ccccc3)nnc2SCC(=O)Nc2ccc3c(c2)OCCO3)cc1	-1	-1	-1	-1	.	.	.
COP(=O)(O)C(Cc1ccccc1)NC(=O)OCc1ccccc1 (stereo not drawn)	-1	5	-1	1	.	.	.
C/C(=C\c1ccccc1)C(=O)Nc1nccs1	1	16*	4	1	3	12*	0
O/N=C/c1ccc(OCc2ccccc2)c(Br)c1	0	16*	3	1	1	22*	1
CCOC(=O)N1CCN(C(=O)C[C@H]2C[C@@]3(C(=O)OCC)CCCC4=C3N(CCC4)C2=O)CC1	-1	-2	0	0	.	.	.
CC(C)C[C@@H](CN1CCC[C@@H]1CN1C(=S)NC[C@@H]1Cc1ccccc1)N1C[C@H](Cc2ccc(O)cc2)N(CC2CCCCC2)C1=S	0	-2	0	0	.	.	.
Cc1ccc2nc(NC(=O)C3CC3C)sc2c1 (stereo not drawn)	0	14*	5	1	1	12*	1
Cc1ccc(/C=C/C(=O)Nc2ccccc2C(N)=O)cc1	0	18*	4	4.4*	-1	15*	1
O=C(Nc1ccc(OC(F)(F)F)cc1)Nc1c(-c2ccc(F)cc2)nc2ncccn12	-1	-4	0	0	.	.	.
CCC(C(=O)O)n1c(C(F)(F)F)nc2ccccc21 (stereo not drawn)	-1	1	-1	0	2	.	.
N/C(=N\OC(=O)COc1ccc(Br)cc1Cl)c1ccncc1	0	14*	6.3*	4.0*	2	16*	1

High-throughput results (PubChem BioAssay)
